# Test results taken from PubChem BioAssay (Tox21).
# Inconclusive results are not listed. Where a call stands in place of a potency, no number is given. Where a structure was tested more than once in an assay, its records may differ in their call. The source made the active and inactive calls. The call rests on the fitted dose curve.
# Biological target: Progesterone receptor (Homo sapiens) (UniProt P06401)
# Assay: qHTS assay to identify small molecule agonists of the progesterone receptor (PR) signaling pathway (AID 1346784); further: nearly all actives have a fitted effect of over 30% in size
# Conditions: PR-UAS-bla HEK293T, beta-lactamase FRET ratio, 16 h; series mostly up to 92.4 µM
# Source text: U.S. Tox21 Program National Center for Advancing Translational Sciences [NCATS] NIH Chemical Genomics Center [NCGC] U.S. Environmental Protection Agency [EPA] National Institutes of Environmental Health Sciences [NIEHS] National Toxicology Program [NTP] U.S. Food and Drug Administration [FDA] […] Endocrine disrupting chemicals (EDCs) and their interactions with steroid hormone receptors like PR causes disruption of normal endocrine function. To identify the compounds that activate PR signaling, a PR-UAS-bla GripTite cell line i.e. PR-UAS-bla HEK 293T (Invitrogen, Carlsbad, CA, USA) containing a beta-lactamase reporter gene under the control of an Upstream Activator Sequence (UAS) was used to screen Tox21 10K compound library.
# Tox21 Assay Protocol Summary: PR-UAS-bla HEK 293T cells were dispensed at 3,000 cells/5 uL of assay medium containing 2% charcoal stripped FBS per well into black wall/clear-bottom 1536-well plates using a Multidrop Combi (ThermoFisher Scientific, Waltham, MA) dispenser. After the assay plates were incubated at a 37C and 5% CO2 for 6hr, 23 nL of compounds dissolved in DMSO, positive controls or DMSO only was transferred to the assay plate by a Pintool station (Kalypsys, San Diego, CA). The plates were incubated at 37C and 5% CO2 for 16hr. Then 1 uL of LiveBLAzer B/G FRET substrate was added using a BioRAPTR FRD (Flying Reagent Dispenser, Aurora Discovery, San Diego, CA). After the plates were incubated at room temperature for 2 hours, fluorescence intensity was measured by an Envision plate reader (PerkinElmer, Shelton, CT).
# Potency means the concentration at half of the fitted maximal effect.
# Progesterone receptor (Homo sapiens), sequence (P06401 whole entry, looked up): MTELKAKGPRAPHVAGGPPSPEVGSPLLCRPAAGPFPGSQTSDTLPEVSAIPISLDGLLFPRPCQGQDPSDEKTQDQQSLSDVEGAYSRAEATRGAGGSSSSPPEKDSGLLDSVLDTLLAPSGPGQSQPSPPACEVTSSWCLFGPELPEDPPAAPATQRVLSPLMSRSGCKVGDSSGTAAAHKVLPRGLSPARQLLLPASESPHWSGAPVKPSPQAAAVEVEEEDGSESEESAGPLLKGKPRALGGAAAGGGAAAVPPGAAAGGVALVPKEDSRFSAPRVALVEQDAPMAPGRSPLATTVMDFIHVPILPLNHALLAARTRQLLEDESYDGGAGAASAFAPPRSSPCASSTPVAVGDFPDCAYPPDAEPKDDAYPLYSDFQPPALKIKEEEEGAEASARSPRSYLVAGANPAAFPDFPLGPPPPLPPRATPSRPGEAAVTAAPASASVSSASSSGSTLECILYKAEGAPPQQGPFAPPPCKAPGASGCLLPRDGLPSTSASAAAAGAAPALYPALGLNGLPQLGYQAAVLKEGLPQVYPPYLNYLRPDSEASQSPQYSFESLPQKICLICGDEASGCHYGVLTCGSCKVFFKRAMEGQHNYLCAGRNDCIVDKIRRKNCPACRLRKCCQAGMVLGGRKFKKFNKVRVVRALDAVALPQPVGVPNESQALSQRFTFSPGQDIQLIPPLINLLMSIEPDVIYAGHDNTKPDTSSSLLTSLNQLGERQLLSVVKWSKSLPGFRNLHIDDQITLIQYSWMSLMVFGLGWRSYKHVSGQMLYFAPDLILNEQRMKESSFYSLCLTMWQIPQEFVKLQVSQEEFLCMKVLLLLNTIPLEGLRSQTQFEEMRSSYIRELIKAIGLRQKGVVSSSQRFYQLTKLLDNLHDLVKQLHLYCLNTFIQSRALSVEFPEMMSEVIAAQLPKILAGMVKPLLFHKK
row,SMILES,Potency
1,COc1ccc(C=O)cc1,inactive
2,c1ccc(-c2cccc(-c3ccccc3)c2)cc1,inactive
3,CC(C)=CC1C(C(=O)OCc2coc(Cc3ccccc3)c2)C1(C)C (stereo not given),inactive
4,Oc1cc(Cl)ccc1Cl,inactive
5,CC(C)NC(C)C,inactive
6,CCC(C)c1ccc(O)cc1 (stereo not given),inactive
7,Cc1cc(C)cc(C)c1,inactive
8,C=C(C)[C@H]1Cc2c(ccc3c2O[C@@H]2COc4cc(OC)c(OC)cc4[C@@H]2C3=O)O1,inactive
9,COc1ccc(C(CN(C)C)C2(O)CCCCC2)cc1 (stereo not given),inactive
10,O=P(O)(O)CCCl,inactive
11,O=C(CCl)c1ccccc1,inactive
12,CCCCNC(=O)n1c(NC(=O)OC)nc2ccccc21,inactive
13,c1nc[nH]n1,inactive
14,CCCCOCCOP(=O)(OCCOCCCC)OCCOCCCC,inactive
15,C1=Cc2cccc3cccc1c23,60.1 µM (active) and inactive
16,C=CC(=O)OCCO,inactive
17,Nc1ccc(-c2ccc(N)c(N)c2)cc1N,inactive
18,Nc1ccc(-c2ccccc2)cc1,inactive
19,CCC(CC)Nc1c([N+](=O)[O-])cc(C)c(C)c1[N+](=O)[O-],inactive
20,CCCCCCCCOC(=O)c1ccccc1C(=O)OCCCCCCCC,inactive

row,SMILES,Potency
1,NNC(N)=S,inactive
2,O=P(Oc1ccccc1)(Oc1ccccc1)Oc1ccccc1,inactive
3,CC(C)(c1cc(Cl)c(O)c(Cl)c1)c1cc(Cl)c(O)c(Cl)c1,inactive
4,O=c1oc2ccccc2c(O)c1C(CC(O)c1ccc(-c2ccc(Br)cc2)cc1)c1ccccc1 (stereo not given),inactive
5,N#CCCCl,inactive
6,CCc1cccc(CC)c1N(COC)C(=O)CCl,inactive
7,CCC(C)c1cc([N+](=O)[O-])cc([N+](=O)[O-])c1O (stereo not given),inactive
8,C=CCc1ccc(OC)cc1,inactive
9,Nc1ccc(Cl)c(Cl)c1,inactive
10,CCOCN(C(=O)CCl)c1c(C)cccc1CC,inactive
11,CCOc1cc(C=O)ccc1O,inactive
12,ClC1C(Cl)C(Cl)C(Cl)C(Cl)C1Cl (stereo not given),inactive
13,CCC(C)(c1ccc(O)cc1)c1ccc(O)cc1,inactive
14,CC(C)(OOC(C)(C)c1ccccc1)c1ccccc1,inactive
15,c1ccc(NNc2ccccc2)cc1,inactive
16,COP(=S)(OC)Oc1cc(Cl)c(Cl)cc1Cl,inactive
17,COP(=S)(OC)Oc1ccc([N+](=O)[O-])cc1,inactive
18,CCCCC(CC)COC(=O)c1ccc(C(=O)OCC(CC)CCCC)c(C(=O)OCC(CC)CCCC)c1 (stereo not given),inactive
19,Clc1nc(Cl)nc(Cl)n1,inactive
20,Brc1ccc(Oc2cc(Br)c(Br)cc2Br)c(Br)c1,inactive
